About 83,000 compounds went through this panel and 20% of them were active in at least one assay; those are over-represented in the sample as a whole.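 Cell lines were cultured in 96-well plates, exposed to a single compound concentration, and assessed for percent growth 48 hours later.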 Activity calls are given as the source filed them. Rule for the calls: active = growth percent below 10; inactive = the rest.
Tests used:
Assay in all cases: NCI-60 one-dose screen, 48 h (100 = growth as untreated, 0 = no growth, -100 = all killed)
Details in all cases: 10 µM unless noted
T-47D breast = test system: T-47D breast
BT-549 breast = test system: BT-549 breast
MDA-MB-435 melanoma = test system: MDA-MB-435 melanoma
SW-620 colon = test system: SW-620 colon
MCF7 breast = test system: MCF7 breast
HCT-116 colon = test system: HCT-116 colon
HCC-2998 colon = test system: HCC-2998 colon
KM12 colon = test system: KM12 colon

Measured: growth

COc1ccc(/C=C2\CS(=O)(=O)C/C(=C\c3ccc(OC)cc3)C2=O)cc1
inactive: T-47D breast 14.6%
active: BT-549 breast -38.6% | MDA-MB-435 melanoma -28.8% | SW-620 colon 0.757% | MCF7 breast -15% | HCT-116 colon -83.2% | HCC-2998 colon -98% | KM12 colon -93.2%

O=C(NC(=S)Nc1ccc(Cl)cc1)c1ccccc1
inactive: T-47D breast 105% | BT-549 breast 131% | MDA-MB-435 melanoma 96.9% | SW-620 colon 109% | MCF7 breast 59.2% | HCT-116 colon 92.5% | HCC-2998 colon 106% | KM12 colon 124%

COc1cc(NS(C)(=O)=O)ccc1Cc1c2ccccc2nc2ccccc12
active: BT-549 breast -13.9% | HCT-116 colon 0.0983%
inactive: T-47D breast 33.5% | MDA-MB-435 melanoma 51.1% | SW-620 colon 26.6% | MCF7 breast 28% | HCC-2998 colon 11.9% | KM12 colon 11.1%

COc1ccccc1N1CCN(CC(O)COc2c(Br)c(Br)c(Br)c3c2OC(C)(C)C3)CC1 (configuration not stated)
inactive: T-47D breast 39.8% | BT-549 breast 98.6% | MDA-MB-435 melanoma 37.2% | SW-620 colon 33.3% | MCF7 breast 26.8% | HCT-116 colon 27.4% | HCC-2998 colon 39.9% | KM12 colon 35.7%

COc1ccc(/C=C/C(=O)c2ccc(NC(=O)CSc3nnc(-c4cc(OC)c(OC)c(OC)c4)o3)cc2)cc1
active: T-47D breast -44.5% | BT-549 breast -3.02% | MDA-MB-435 melanoma -39.2% | SW-620 colon -61.5% | MCF7 breast -30.8% | HCT-116 colon -76.4% | HCC-2998 colon -72% | KM12 colon -91.8%

Nc1nc(Cl)cc(NCc2ccc(CNc3cc(Cl)nc(N)n3)cc2)n1
inactive: T-47D breast 69.2% | BT-549 breast 72.6% | MDA-MB-435 melanoma 106% | SW-620 colon 87.4% | MCF7 breast 103% | HCT-116 colon 83.3% | HCC-2998 colon 101% | KM12 colon 99%

S=C=NP1(N=C=S)=NP(N=C=S)(N=C=S)=NP(N=C=S)(N=C=S)=NP(N=C=S)(N=C=S)=N1 (configuration not stated)
inactive: T-47D breast 82.3% | BT-549 breast 80.4% | MDA-MB-435 melanoma 104% | SW-620 colon 108% | MCF7 breast 91% | HCT-116 colon 98.8% | HCC-2998 colon 102% | KM12 colon 102%

COc1cc(/C=C/C(=O)c2c(C)n([O-])c3cc(C)c(C)cc3[n+]2=O)cc(OC)c1OC
inactive: T-47D breast 51.8% | BT-549 breast 23% | MDA-MB-435 melanoma 45.8% | SW-620 colon 50.1% | MCF7 breast 11.1% | HCT-116 colon 42.6% | HCC-2998 colon 85.5% | KM12 colon 69.8%

C[C@H]1C=C(C[C@@H](O)CC#CC#CCCCCC[C@@H](O)[C@H]2CCC(=O)O2)C(=O)O1
inactive: T-47D breast 92.8% | BT-549 breast 112% | MDA-MB-435 melanoma 111% | SW-620 colon 103% | MCF7 breast 115% | HCT-116 colon 83.2% | HCC-2998 colon 105% | KM12 colon 110%

COc1cc2ncnc(Oc3ccc(NC(=O)Nc4ccc(CN5CCOCC5)c(C(F)(F)F)c4)c4ccccc34)c2cc1OC
active: MDA-MB-435 melanoma 6.39% | MCF7 breast 8.45% | KM12 colon 6.26%
inactive: T-47D breast 10.3% | BT-549 breast 25.2% | SW-620 colon 24.8% | HCT-116 colon 17.4% | HCC-2998 colon 75.9%

COc1cc2ncn3c(=O)c4c5c(sc4nc3c2cc1OC)CCCCC5
inactive: T-47D breast 84.7% | BT-549 breast 105% | MDA-MB-435 melanoma 109% | SW-620 colon 101% | MCF7 breast 86.8% | HCT-116 colon 97.4% | HCC-2998 colon 106% | KM12 colon 99.2%

O=c1c2ccccc2[nH]n1Cc1ccc2c(c1)OCO2
inactive: T-47D breast 88.9% | BT-549 breast 107% | MDA-MB-435 melanoma 105% | SW-620 colon 108% | MCF7 breast 90.8% | HCT-116 colon 99.9% | HCC-2998 colon 106% | KM12 colon 102%

Cc1ccc(/C=C2/C(=O)Nc3cc(Cl)c(-c4csc(N)n4)cc32)cc1
inactive: T-47D breast 34.9% | BT-549 breast 53.4% | SW-620 colon 58.6% | MCF7 breast 35.8% | HCT-116 colon 66% | HCC-2998 colon 91.4% | KM12 colon 44.5%
active: MDA-MB-435 melanoma -9.13%

CC(C)C(=O)Nc1nc2c(s1)CCCc1ccn(S(=O)(=O)c3ccccc3)c1-2
inactive: T-47D breast 91.9% | BT-549 breast 89.8% | MDA-MB-435 melanoma 106% | SW-620 colon 105% | MCF7 breast 86.3% | HCT-116 colon 78.9% | HCC-2998 colon 106% | KM12 colon 97.1%

CCN(CC)CCNc1ccc([N+](=O)[O-])c2sc3cc(Cl)ccc3c(=O)c12
inactive: T-47D breast 103% | BT-549 breast 89.9% | MDA-MB-435 melanoma 72.8% | SW-620 colon 40.2% | MCF7 breast 24.6% | HCT-116 colon 11.8% | HCC-2998 colon 47.3% | KM12 colon 66.6%

O=c1c2ccccc2sc2c(NCCN3CCOCC3)nc3ccccc3c12
inactive: T-47D breast 52.2% | BT-549 breast 73.7% | MDA-MB-435 melanoma 70.1% | SW-620 colon 18% | MCF7 breast 43.7% | HCT-116 colon 42.5% | HCC-2998 colon 54.2% | KM12 colon 30%

Cc1nc(N)nc(SCc2ccccc2)c1Br
inactive: T-47D breast 65.2% | BT-549 breast 76.4% | MDA-MB-435 melanoma 111% | SW-620 colon 104% | MCF7 breast 79.8% | HCT-116 colon 89% | HCC-2998 colon 117% | KM12 colon 98.6%

CCCCCCCC(=O)SCC/C=C/[C@@H]1CC(=O)NCc2nc(cs2)C2=N[C@@](C)(CS2)C(=O)N[C@@H](C(C)C)C(=O)N1
inactive: BT-549 breast 40.1% | SW-620 colon 26.9% | MCF7 breast 13.2%
active: T-47D breast -25.6% | MDA-MB-435 melanoma 6.04% | HCT-116 colon -30.3% | HCC-2998 colon -6.96% | KM12 colon 8.82%

COc1ccc(C(=O)NC(=O)Nc2ccc3c(c2)NC(=O)/C3=C\c2[nH]c(C)c(CCC(=O)O)c2C)c(F)c1
inactive: T-47D breast 21.5% | BT-549 breast 11.2% | MDA-MB-435 melanoma 53.8% | SW-620 colon 38.5% | MCF7 breast 45.3% | HCT-116 colon 28.3% | HCC-2998 colon 46.8% | KM12 colon 15.5%

COc1ccc(C2CC(c3cc(Cl)c(C)cc3OC)=NN2c2ccc(S(N)(=O)=O)cc2)cc1OC (configuration not stated)
inactive: T-47D breast 77% | BT-549 breast 83.2% | MDA-MB-435 melanoma 95.8% | SW-620 colon 93.6% | MCF7 breast 80.4% | HCT-116 colon 56.7% | HCC-2998 colon 99.9% | KM12 colon 91.8%

Cc1ccc(-c2cc(-c3nnc(SCC(=O)c4ccccc4)o3)c3ccccc3n2)cc1
inactive: T-47D breast 93% | BT-549 breast 93.4% | MDA-MB-435 melanoma 93.5% | SW-620 colon 101% | MCF7 breast 91.2% | HCT-116 colon 99% | HCC-2998 colon 99.6% | KM12 colon 94.1%

CCCCOc1c(N)cccc1C(=O)OCCN(CC)CC
inactive: T-47D breast 93.3% | BT-549 breast 93.6% | MDA-MB-435 melanoma 111% | SW-620 colon 102% | MCF7 breast 103% | HCT-116 colon 79.2% | HCC-2998 colon 90.2% | KM12 colon 102%

Cc1c(Cl)ccc2c(C(=O)Cl)cc(-c3ccccc3)nc12
inactive: T-47D breast 90.9% | BT-549 breast 94.8% | MDA-MB-435 melanoma 98.3% | SW-620 colon 97.5% | MCF7 breast 87.6% | HCT-116 colon 102% | HCC-2998 colon 109% | KM12 colon 102%

c1cncc(-c2nc3ccccc3[nH]2)c1
inactive: T-47D breast 103% | BT-549 breast 100% | MDA-MB-435 melanoma 121% | SW-620 colon 85.1% | MCF7 breast 85.1% | HCT-116 colon 93.8% | HCC-2998 colon 92.2% | KM12 colon 97.5%

COc1ccc(-c2nn(-c3ccc(NC(=O)c4cc(Cl)cc(Cl)c4)cc3)cc2-c2ccncc2)cc1Cl
inactive: T-47D breast 67.4% | BT-549 breast 66.8% | MDA-MB-435 melanoma 68.6% | SW-620 colon 68.6% | MCF7 breast 73.7% | HCT-116 colon 55.7% | HCC-2998 colon 49.6% | KM12 colon 29.7%

COC(=O)CCCNS(=O)(=O)c1cc(C(=O)Nc2ccc(NC(=O)c3cc(S(=O)(=O)NCCCC(=O)OC)c(O)c(O)c3O)cc2)c(O)c(O)c1O
active: MDA-MB-435 melanoma 1.35%
inactive: T-47D breast 97.2% | BT-549 breast 99.4% | SW-620 colon 95.8% | MCF7 breast 73.7% | HCT-116 colon 76.9% | HCC-2998 colon 93.4% | KM12 colon 96%

Cc1nccc2c3ccc(OCc4cn(-c5ccc(Br)cc5)nn4)cc3n(CCCc3ccccc3)c12
inactive: T-47D breast 104% | BT-549 breast 53.5% | MDA-MB-435 melanoma 18.7% | MCF7 breast 12.5% | HCT-116 colon 30.6% | HCC-2998 colon 35.6%
active: SW-620 colon 2.21% | KM12 colon 8.07%

Cc1cc(NCCN(C(C)C)C(C)C)nc(/N=C(\N)Nc2ccc(Cl)c(C(F)(F)F)c2)n1
active: T-47D breast -54.3% | BT-549 breast -64.6% | MDA-MB-435 melanoma -73.9% | SW-620 colon -89.7% | MCF7 breast -78.4% | HCT-116 colon -100% | HCC-2998 colon -96.7% | KM12 colon -92.6%

Cc1ccc(-c2nc3c(N=Nc4ccc(S(N)(=O)=O)cc4)c(N)nn3c(N)c2C#N)cc1
inactive: T-47D breast 34.1% | BT-549 breast 56% | MDA-MB-435 melanoma 52.3% | SW-620 colon 16.5% | MCF7 breast 28.3% | HCT-116 colon 13.7% | HCC-2998 colon 52.4% | KM12 colon 29.2%

From PubChem BioAssay (NCI)
